Source: PubChem BioAssay AID1159580 (chemical genetic matrix, 2015)
Several values for one entry are separate records, joined by “and”; a condition that tells them apart may be missing. Identical values can stand only once. In all, about 5,500 compounds went through this assay and about 2,000 (36%) were called active. Inconclusive results (about 18%) are left out. Rule as the data show it: active = normalized growth mostly below about 0.91 (no sharp cut-off); inconclusive = no clear call, values can overlap the other calls; inactive = mostly above about 0.92. The list shows a part of the results.

Experiment: chemical genetic growth profiling, strain panel (AID 1159580);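 also: tested at 20 µM; growth read once vehicle control cultures reached saturation at 30 °C; 1 = growth at the plate median or of vehicle wells; lower values mean less growth of the strain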
Details: S. cerevisiae deletion strains, growth OD

## Nc1ncnc2nc[nH]c12
Locus YAL013W, strain DEP1, stronger effect = lower value
  normalized growth: 0.94 (inactive)
Locus YAL021C, strain ccr4, stronger effect = lower value
  normalized growth: 0.99 (inactive)
Locus YAL026C, strain drs2, stronger effect = lower value
  normalized growth: 0.99 (inactive)
Locus YAL030W, strain snc1, stronger effect = lower value
  normalized growth: 0.981 (inactive)
Locus YBL061C, strain skt5, stronger effect = lower value
  normalized growth: 0.98 (inactive)
Locus YBR009C, strain hhf1, stronger effect = lower value
  normalized growth: 0.992 (inactive)
Locus YBR021W, strain FUR4, stronger effect = lower value
  normalized growth: 0.201 (active)
Locus YBR023C, strain chs3, stronger effect = lower value
  normalized growth: 0.986 (inactive)
Locus YBR171W, strain sec66, stronger effect = lower value
  normalized growth: 0.976 (inactive)
Locus YBR229C, strain ROT2, stronger effect = lower value
  normalized growth: 1.02 (inactive)
Locus YBR231C, strain swc5, stronger effect = lower value
  normalized growth: 0.982 (inactive)
Locus YBR279W, strain paf1, stronger effect = lower value
  normalized growth: 0.993 (inactive)
Locus YCL011C, strain gbp2, stronger effect = lower value
  normalized growth: 0.978 (inactive)
Locus YCL016C, strain dcc1, stronger effect = lower value
  normalized growth: 0.973 (inactive)
Locus YCL029C, strain bik1, stronger effect = lower value
  normalized growth: 0.923 (inactive)
Locus YCL061C, strain MRC1, stronger effect = lower value
  normalized growth: 0.981 (inactive)
Locus YCL069W, strain vba3, stronger effect = lower value
  normalized growth: 0.99 (inactive)
Locus YCR088W, strain abp1, stronger effect = lower value
  normalized growth: 0.985 (inactive)
Locus YDL005C, strain med2, stronger effect = lower value
  normalized growth: 0.985 (inactive)
Locus YDL035C, strain GPR1, stronger effect = lower value
  normalized growth: 0.894 (inactive)
Locus YDL040C, strain nat1, stronger effect = lower value
  normalized growth: 0.983 (inactive)
Locus YDL074C, strain BRE1, stronger effect = lower value
  normalized growth: 0.645 (active)
Locus YDL101C, strain DUN1, stronger effect = lower value
  normalized growth: 0.968 (inactive)
Locus YDL185W, strain tfp1, stronger effect = lower value
  normalized growth: 1.01 (inactive)
Locus YDL192W, strain arf1, stronger effect = lower value
  normalized growth: 0.797 (active)
Locus YDR001C, strain nth1, stronger effect = lower value
  normalized growth: 0.983 (inactive)
Locus YDR069C, strain doa4, stronger effect = lower value
  normalized growth: 1.01 (inactive)
Locus YDR101C, strain arx1, stronger effect = lower value
  normalized growth: 0.866 (active)
Locus YDR137W, strain rgp1, stronger effect = lower value
  normalized growth: 0.985 (inactive)
Locus YDR150W, strain NUM1, stronger effect = lower value
  normalized growth: 1.02 (inactive)
Locus YDR159W, strain sac3, stronger effect = lower value
  normalized growth: 1 (inactive)
Locus YDR162C, strain NBP2, stronger effect = lower value
  normalized growth: 0.951 (inactive)
Locus YDR195W, strain ref2
  normalized growth: 0.998 (inactive)
Locus YDR297W, strain sur2, stronger effect = lower value
  normalized growth: 1.01 (inactive)
Locus YDR318W, strain mcm21, stronger effect = lower value
  normalized growth: 0.939 (inactive)
Locus YDR334W, strain swr1, stronger effect = lower value
  normalized growth: 0.982 (inactive)
Locus YDR335W, strain msn5, stronger effect = lower value
  normalized growth: 0.984 (inactive)
Locus YDR388W, stronger effect = lower value
  normalized growth: 0.98 (inactive)
Locus YDR392W, strain spt3, stronger effect = lower value
  normalized growth: 0.968 (inactive)
Locus YDR502C, strain sam2, stronger effect = lower value
  normalized growth: 0.908 (active)
Locus YEL003W, strain gim4, stronger effect = lower value
  normalized growth: 1.01 (inactive)
Locus YEL037C, strain rad23, stronger effect = lower value
  normalized growth: 0.984 (inactive)
Locus YEL061C, strain CIN8 (second series), stronger effect = lower value
  normalized growth: 0.986 (inactive)
Locus YEL061C, strain CIN8, stronger effect = lower value
  normalized growth: 0.996 (inactive)
Locus YER015W, strain faa2, stronger effect = lower value
  normalized growth: 0.994 (inactive)
Locus YER016W, strain bim1, stronger effect = lower value
  normalized growth: 0.994 (inactive)
Locus YER110C, stronger effect = lower value
  normalized growth: 1 (inactive)
Locus YER111C, strain swi4, stronger effect = lower value
  normalized growth: 0.983 (inactive)
Locus YER155C, strain BEM2 (second series), stronger effect = lower value
  normalized growth: 0.989 (inactive)
Locus YER155C, strain BEM2, stronger effect = lower value
  normalized growth: 0.792 (active)
Locus YER167W, strain BCK2, stronger effect = lower value
  normalized growth: 1.01 (inactive)
Locus YFR010W, strain ubp6, stronger effect = lower value
  normalized growth: 0.982 (inactive)
Locus YGL078C, strain dbp3, stronger effect = lower value
  normalized growth: 0.969 (inactive)
Locus YGL086W, strain mad1, stronger effect = lower value
  normalized growth: 0.838 (active)
Locus YGL167C, strain pmr1, stronger effect = lower value
  normalized growth: 0.979 (inactive)
Locus YGL173C, strain kem1, stronger effect = lower value
  normalized growth: 0.984 (inactive)
Locus YGL227W, strain vid30, stronger effect = lower value
  normalized growth: 0.987 (inactive)
Locus YGL240W, strain doc1, stronger effect = lower value
  normalized growth: 0.997 (inactive)
Locus YGL248W, strain PDE1, stronger effect = lower value
  normalized growth: 0.9 (inactive)
Locus YGL253W, strain hxk2, stronger effect = lower value
  normalized growth: 0.987 (inactive)
Locus YGR078C, strain PAC10, stronger effect = lower value
  normalized growth: 0.828 (active)
Locus YGR135W, strain pre9, stronger effect = lower value
  normalized growth: 0.922 (inactive)
Locus YGR252W, strain gcn5, stronger effect = lower value
  normalized growth: 0.705 (active)
Locus YHR013C, strain ard1, stronger effect = lower value
  normalized growth: 0.975 (inactive)
Locus YHR027C, strain rpn1, stronger effect = lower value
  normalized growth: 0.979 (inactive)
Locus YHR030C, strain SLT2, stronger effect = lower value
  normalized growth: 0.393 (active) and 1.02 (inactive)
Locus YHR079C, strain IRE1 (second series), stronger effect = lower value
  normalized growth: 0.974 (inactive)
Locus YHR079C, strain IRE1, stronger effect = lower value
  normalized growth: 1.02 (inactive)
Locus YHR094C, strain hxt1, stronger effect = lower value
  normalized growth: 0.999 (inactive)
Locus YHR129C, strain ARP1, stronger effect = lower value
  normalized growth: 0.898 (active)
Locus YHR142W, strain chs7, stronger effect = lower value
  normalized growth: 0.955 (inactive)
Locus YHR200W, strain rpn10, stronger effect = lower value
  normalized growth: 0.998 (inactive)
Locus YIL066C, strain RNR3, stronger effect = lower value
  normalized growth: 0.862 (active)
Locus YIL073C, strain SPO22, stronger effect = lower value
  normalized growth: 0.594 (active)
Locus YIL125W, strain kgd1, stronger effect = lower value
  normalized growth: 0.991 (inactive)
Locus YIR030C, strain dcg1, stronger effect = lower value
  normalized growth: 0.988 (inactive)
Locus YJL092W, strain hpr5, stronger effect = lower value
  normalized growth: 0.99 (inactive)
Locus YJL095W, strain BCK1 (second series), stronger effect = lower value
  normalized growth: 0.984 (inactive)
Locus YJL095W, strain BCK1, stronger effect = lower value
  normalized growth: 0.593 (active) and 1.02 (inactive)
Locus YJL115W, strain asf1, stronger effect = lower value
  normalized growth: 0.99 (inactive)
Locus YJL129C, strain trk1, stronger effect = lower value
  normalized growth: 0.99 (inactive)
Locus YJL134W, strain LCB3, stronger effect = lower value
  normalized growth: 1.02 (inactive)
Locus YJL154C, strain vps35, stronger effect = lower value
  normalized growth: 0.997 (inactive)
Locus YJL164C, strain tpk1, stronger effect = lower value
  normalized growth: 0.993 (inactive)
Locus YJL166W, strain qcr8, stronger effect = lower value
  normalized growth: 0.977 (inactive)
Locus YJL168C, strain set2, stronger effect = lower value
  normalized growth: 1 (inactive)
Locus YJL187C, strain SWE1 (second series), stronger effect = lower value
  normalized growth: 0.863 (active)
Locus YJL187C, strain SWE1, stronger effect = lower value
  normalized growth: 0.98 (inactive)
Locus YJR043C, strain POL32, stronger effect = lower value
  normalized growth: 0.907 (inactive)
